# Source: PubChem BioAssay (NCI)
# This is part of a sample that, as a whole, favours compounds with a hit. Of some 79,000 tested, about 15% had one in any assay. Unmarked numbers belong to inactive results. Activity calls are given as the source filed them. Cut-off read from the data, not from the text of the source: active = growth inhibition above about 70%; inactive = the rest.
# Experiments:
# [1] = NCI Yeast Anticancer Drug Screen. Data for the rad50 strain (AID 155);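 note: 0% = growth of vehicle-only cultures of the same strain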; conditions: S. cerevisiae rad50 strain growth inhibition; at 50.0 µM; hits give high values
# How it was run: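 Readout: growth inhibition relative to vehicle-treated cultures. Compound exposure was carried out in a genetically defined yeast strain deficient in DNA damage repair.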
# [2] = NCI Yeast Anticancer Drug Screen. Data for the mec2-1 strain (AID 157); conditions: S. cerevisiae mec2-1 strain, at 50.0 µM, hits give high values
# How it was run: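 Mutant yeast (mec2-1) grown with compound; growth inhibition relative to vehicle control reported.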
# [3] = NCI Yeast Anticancer Drug Screen. Data for the sgs1 mgt1 strain (AID 161);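 note: 0% = growth of cultures given vehicle only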; conditions: S. cerevisiae sgs1 mgt1 strain, at 50.0 µM, hits give high values
# How it was run: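 Yeast cells carrying a defined DNA-repair defect were exposed to test compounds. Growth inhibition was measured relative to vehicle-treated controls.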
# [4] = NCI Yeast Anticancer Drug Screen. Data for the cln2 rad14 strain (AID 165);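 note: 0% = growth equal to vehicle treated cultures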; conditions: S. cerevisiae cln2 rad14 strain, at 50.0 µM, hits give high values
# How it was run: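 Readout is yeast growth inhibition versus vehicle-treated controls, using a strain with cln2 and rad14 alterations exposed to compound.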
# [5] = NCI Yeast Anticancer Drug Screen. Data for the bub3 strain (AID 167); conditions: S. cerevisiae bub3 mutant strain, at 50.0 µM, hits give high values
# How it was run: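 Readout: yeast growth inhibition, expressed relative to vehicle-only wells. The test organism is a mutant strain from a panel with lesions in DNA repair or checkpoint genes.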
# [6] = NCI Yeast Anticancer Drug Screen. Data for the mlh1 rad18 strain (AID 175); conditions: S. cerevisiae mlh1 rad18 strain growth inhibition; at 50.0 µM; hits give high values
# How it was run: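 Genetically defined yeast (DNA repair-deficient) exposed to compounds; growth inhibition determined relative to vehicle.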
SMILES,growth inhibition [1] [%],growth inhibition [2] [%],growth inhibition [3],growth inhibition [4] [%],growth inhibition [5] [%],growth inhibition [6]
CCN(CC)c1ccc(NC(=S)Nc2cccc(C(F)(F)F)c2)c(C)c1,35.9,21.6,52.2%,1.9,2.45,19.2%
OC(C1COCO1)C1OCOC1C1COCO1 (stereo not drawn),21.6,9.45,3.2%,3.55,-11.2,6.15%
N#Cc1cc(-c2ccccc2)c[nH]c1=O,-8.55,-1.45,-4.6%,-36.9,-1.25,-1.55%
O=C(CCCc1ccccc1)NO,14.7,33.6,17.5%,3.35,10.8,13.6%
OCc1cn(C(c2ccccc2)(c2ccccc2)c2ccccc2)cn1,-113,-58.3,-22.5%,-0.85,-1,-30.6%
O=C(O)C1SCCS1,15.4,14.7,19.1%,21.8,22.1,12.8%
CC(=O)Nc1c(I)c(C(=O)NC2C(O)OC(CO)C(O)C2O)c(I)c(N(C)C(C)=O)c1I (stereo not drawn),-27.2,4.55,-14.2%,-21.6,-21.5,-38%
CCOC(=O)C1C(=O)C(=O)N(C)C1c1ccccc1 (stereo not drawn),-2.6,16.3,8.1%,-49.9,2.7,8.55%
NC(N)=NC(=O)c1ccc(N)cc1,-13.6,-2.25,-0.1%,-7.35,-3.4,23.5%
COC(=O)C1OC(Sc2ncnc3nc[nH]c23)C(O)C(O)C1O (stereo not drawn),3.15,1.6,-0.85%,17.4,7.3,4.9%
C/C(N=NC(=S)N1CCCC1)=C1\C=CC=CN1O,5.45,-8.35,15.4%,-5.6,7.95,22.9%
CC(C)c1cccc(C(C)C)c1NC(=O)Nc1cccc(C(F)(F)F)c1,-5.4,-11.1,1.45%,8.3,10.2,3.85%
COc1ccc(C2S/C(=C\c3cccc([N+](=O)[O-])c3)C(=O)N2NC(=O)Cc2ccccc2)cc1 (stereo not drawn),0.65,-21.2,3.85%,-58.6,36,12.4%
C=C(Cl)C(=C)CCC(Cl)C(C)(C)Cl (stereo not drawn),12.6,9.4,-13.7%,2.5,-16.8,-8.4%
CC(=O)C1C[C@]2(O)[C@@]3(C)CO[C@]2(C)CC1(O)C3 (stereo partly drawn),3.45,11.4,17.9%,7.2,20.2,12.9%
CCCOc1ccc(C(=O)C(=O)c2ccccc2)cc1,13.4,-0.2,-3.95%,0.8,11.4,7%
COc1ccc(/C=C(\C2=NC(=O)CS2)c2nc3ccccc3[nH]2)cc1,-0.35,-4.2,-20.1%,-3.9,-20.4,-24.9%
O=C(CC(CC(=O)Oc1c(Br)cc(Br)cc1C(=O)O)C(=O)Oc1c(Br)cc(Br)cc1C(=O)O)Oc1c(Br)cc(Br)cc1C(=O)O,-17.4,-23.4,-10%,8.7,-24,-5.6%
CCc1cc2c(cc1COC(C)=O)C(C)(C)CCC2(C)C,-10.8,-19.4,5.5%,-13.8,4.3,-31.9%

SMILES,growth inhibition [1] [%],growth inhibition [2] [%],growth inhibition [3],growth inhibition [4] [%],growth inhibition [5] [%],growth inhibition [6]
Cc1nn(C(N)=S)c(C)c1N=Nc1ccc(O)cc1,-5.2,-4.2,-4.9%,-29.8,-11.2,15.9%
CC(=O)c1ccccc1C,-32.6,-69.5,-43.7%,-1.25,-38.1,-22.3%
CC1=C(/C=C/C(C)=C/C=C/C(C)=C/C=C/C=C(C)/C=C/C=C(C)/C=C/C=C(C)/C=C/C=C(\C)C(=O)O)C(C)(C)CCC1,3.7,25.6,-21.8%,18.6,7.6,-2.1%
c1cncc(C2c3[nH]c4ccccc4c3CCN2CCN2CCCCC2)c1 (stereo not drawn),-32.8,-46.5,-9.4%,-4.35,-37.5,-34.4%
CCCC(O)C(C)N (stereo not drawn),4.3,-3.1,-2.9%,-0.2,-2.25,-3.15%
COc1cc(CN2CCCCC2)cc2cc(C(=O)O)c(=O)oc12,8.75,7.55,-34.9%,-1.15,-15.3,-11.9%
CC1CCC2CCCCC2/C1=N\NC(N)=O (stereo not drawn),-10.8,-3.9,3.95%,2.35,0.25,-16.7%
CC(=O)OC1C(=C(Br)Br)C(COC(=O)c2ccccc2)OC1n1cnc2c(NC(=O)c3ccccc3)ncnc21 (stereo not drawn),8.3,8.8,10.4%,0.1,16.9,25.9%
c1ccc2c(c1)CCCN2c1nc(N2CCCCC2)nc(N2CCOCC2)n1,12.9,-17.9,22.6%,22.1,11.6,20.1%
CCc1ccc(NC(=O)c2ccc(C(=O)Nc3ccc(CC)cc3)cc2)cc1,3.2,6.6,8.4%,14.1,13.4,5.1%
Cc1cccc2nc(-c3ccccc3)ccc12,-3.5,-11.6,1.55%,5.6,4.95,4%
c1ccc(C2=C(c3ccccc3)CSSC2)cc1,46.4,34.6,79.8% (active),46.6,41.7,93.5% (active)
O=C1C=C(NCC(c2ccccc2)c2ccccc2)C(=O)c2ncccc21,33.2,24.8,43%,34.9,40.9,77.8% (active)
Cc1ccccc1C1CCCCC1OS(C)(=O)=O (stereo not drawn),-6.3,-1.35,-15.2%,-7.6,7.1,-11.1%
O=C(C#Cc1ccccc1)N1c2ccccc2CC1c1c[nH]c2ccccc12 (stereo not drawn),-7.25,-6.2,0.7%,2.55,-2.8,-6.85%
O=C(NC(=S)Nc1cc(C(F)(F)F)ccc1Cl)c1ccccc1F,-1.25,-1.2,0.35%,-6.85,-1.35,4.95%
O=C1CN(/N=C/c2ccc(-c3cccc(C(F)(F)F)c3)o2)C(=O)N1,36.4,18.4,19.8%,-19.3,16.2,21.1%
COc1cc2c(cc1OC)CN1CCc3ccccc3CC1C2 (stereo not drawn),15.3,-73.3,-16.8%,-5.1,-33.5,-33.7%
CC(=O)NCCOC(=O)c1ccccc1,34.5,4.75,16.4%,-17.9,4.05,5.9%
